Assay outcomes as filed in PubChem BioAssay.
PAFAH2 inh: PAFAH2 (human) inhibition. 340,000 tested, 0.99% active. inhibition, % at 3.39 µM. Q99487. recombinant PAFAH2, FP-rhodamine activity probe, fluorescence polarization;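 active = inhibition above the mean over all tested compounds plus 3 SD, cut at about 30% in these data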;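 also: inhibitors block probe labeling of enzyme so polarization drops; 0% = enzyme with DMSO and 100% = wells lacking PAFAH2 protein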
PAFAH1B2 FP inh: blocks human PAF acetylhydrolase 1b catalytic subunit 2; P68402; recombinant PAFAH1B2, FP-rhodamine activity probe, fluorescence polarization; inhibition, % at 3.39 µM; 340,000 tested, 1.2% active;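 active = inhibition above the mean of all tested compounds plus 3 SD, cut at about 24% in these data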;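 also: 0% = enzyme with DMSO and 100% = wells lacking PAFAH1B2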
eLon inh: inhibits E. coli Lon protease; P0A9M0; purified E. coli Lon protease, fluorescence polarization; inhibition, % at 7.94 µM; 360,000 tested, 0.42% active; in the data active = inhibition above about 13%, passing the limit was not always enough;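 also: 0% = enzyme with probe and DMSO and 100% = no enzyme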
pPAFAH FP inh: pPAFAH (human) enzyme inhibition. inhibition, % at 3.39 µM. Q13093. recombinant pPAFAH, FP-rhodamine probe fluorescence polarization. 330,000 tested, 1.5% active. AID 463082;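 active = inhibition above the mean inhibition across the screen plus 3 SD, cut at about 25% in these data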;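 also: inhibitors block binding of the rhodamine activity-based probe so polarization drops; 0% = enzyme with DMSO and 100% = wells lacking pPAFAH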
Target sequence (Q13093 whole entry, looked up): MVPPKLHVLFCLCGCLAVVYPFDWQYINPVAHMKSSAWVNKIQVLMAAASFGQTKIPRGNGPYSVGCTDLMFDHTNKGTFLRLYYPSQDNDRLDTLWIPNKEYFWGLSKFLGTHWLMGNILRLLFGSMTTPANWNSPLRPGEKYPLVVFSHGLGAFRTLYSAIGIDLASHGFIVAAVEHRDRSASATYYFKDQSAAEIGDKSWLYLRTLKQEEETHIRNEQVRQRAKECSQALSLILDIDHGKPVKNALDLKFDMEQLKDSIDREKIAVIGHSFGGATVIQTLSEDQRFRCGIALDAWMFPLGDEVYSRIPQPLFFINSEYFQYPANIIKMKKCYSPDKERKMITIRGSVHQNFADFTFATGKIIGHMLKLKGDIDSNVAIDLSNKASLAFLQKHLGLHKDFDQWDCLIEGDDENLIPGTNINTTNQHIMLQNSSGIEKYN
Rin1 Abl inh: human Rin1-Abl interaction inhibition | P00519+Q13671 | 360,000 tested, 0.4% active | inhibition, % at 7.35 µM | TR-FRET Rin1/Abl binding, biochemical; in the data active = inhibition above about 5%, passing the limit was not always enough
PAFAH1B3 FP inh: PAFAH1B3 (human) inhibition; Q15102; recombinant PAFAH1B3, FP-rhodamine probe, fluorescence polarization; inhibition, % at 3.39 µM; 340,000 tested, 0.28% active;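 active = inhibition above the screen-wide average of all tested compounds plus 3 SD, cut at about 25% in these data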;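 also: 0% = enzyme with DMSO only and 100% = wells lacking PAFAH1B3 protein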
pPAFAH FP conf: pPAFAH (human) inhibition, confirmed | shares compounds with pPAFAH FP inh | recombinant pPAFAH, FP-Rh probe fluorescence polarization | inhibition, % at 3.39 µM | 2,300 tested, 72% active | AID 463230;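 active = mean inhibition of the triplicate above the hit cutoff set for the earlier primary screen, cut at about 25% in these data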;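 also: 0% = enzyme with DMSO and 100% = wells lacking pPAFAH enzyme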
PAFAH2 confirm: PAFAH2 (human) inhibition, confirmed; shares compounds with PAFAH2 inh; recombinant PAFAH2, FP-rhodamine activity probe, fluorescence polarization; inhibition, % at 3.39 µM; 2,300 tested, 65% active;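 active = mean inhibition over three repeats above a set limit taken from the earlier primary screen, cut at about 30% in these data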;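 also: inhibitor blocks binding of rhodamine activity probe so polarization falls; 0% = enzyme with DMSO and 100% = wells lacking PAFAH2 protein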
Rin1 Abl conf: confirmation of inhibitors of human Rin1-Abl interaction; 1,300 tested, 49% active; inhibition, % at 7.35 µM; TR-FRET Rin1-Abl binding, purified proteins; shares compounds with Rin1 Abl inh
GFP quencher: quenches GFP fluorescence, counter-screen for Rin1-Abl inhibitors | shares compounds with Rin1 Abl inh | inhibitors/quenchers counterscreen | inhibition, % at 6.75 µM | AID 602125 | 1,300 tested, 8.5% active;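 also: ABL1-eGFP fusion protein alone without its partner RIN1-SBP; 0% = protein with vehicle and 100% = wells lacking protein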
E coli Lon conf: confirmation of E. coli Lon protease inhibitors | shares compounds with eLon inh | purified E. coli Lon, fluorescence polarization | inhibition, % at 7.94 µM | 1,400 tested, 31% active; in the data active = inhibition above about 16%;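 also: 0% = enzyme with probe and DMSO and 100% = no enzyme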
The depositor's hits bear a star; ! = not active in a repeat. Only some compounds are listed: those with a hit (about 3.1% of all), similar ones and a draw of the others. Rule as the data show it, unless noted: active = inhibition above about 6.5%; inactive = the rest.

Screening CC(C)(O)C1C2OC(=O)C1C1(O)CC3OC34C(=O)OC2C14C (stereo unspecified) returned PAFAH2 inh -8, PAFAH1B2 FP inh 0, eLon inh -5, Rin1 Abl inh -1 and PAFAH1B3 FP inh -2.
`C[n+]1c(-c2ccccc2)c2cc(N)ccc2c2ccc(N)cc21` gave PAFAH2 inh 92*, PAFAH1B2 FP inh 87*, eLon inh 154*, pPAFAH FP inh 68*, Rin1 Abl inh -7, PAFAH1B3 FP inh 121*, pPAFAH FP conf 52* and E coli Lon conf 76*.
For COc1ccc(N2C(=O)NC(=O)/C(=C/c3ccc4c(c3)Cc3ccccc3-4)C2=O)cc1 the results were pPAFAH FP inh 14.
Screening O=c1[nH]c(=S)n(C2CC2)c(O)c1/C=N/Nc1ccccc1 returned PAFAH2 inh 10, PAFAH1B2 FP inh 10, eLon inh -14, pPAFAH FP inh 8, Rin1 Abl inh 1 and PAFAH1B3 FP inh 7.
Screening CCOC(=O)[C@]12Cc3cc4ccccc4cc3[C@H]1N(Cc1ccccc1)C(=O)c1ccccc12 returned eLon inh 5.
`Cc1cccc(N2C(=O)NC(=O)/C(=C\c3ccc4c(c3)CCCN4Cc3ccccc3)C2=O)c1` gave PAFAH2 inh 33*, PAFAH1B2 FP inh 0, eLon inh -99, pPAFAH FP inh 11, Rin1 Abl inh 1, PAFAH1B3 FP inh -19 and PAFAH2 confirm 37*.
CCOc1ccc(N2C(=O)/C(=C\c3cccs3)C(=O)NC2=S)cc1 was read as pPAFAH FP inh -1.
For CCC(C)n1c(O)c(C=NCC2CCCO2)c(=O)[nH]c1=S (stereo unspecified) the results were PAFAH2 inh 51*, PAFAH1B2 FP inh 2, eLon inh -7, pPAFAH FP inh 9, Rin1 Abl inh -2, PAFAH1B3 FP inh -7 and PAFAH2 confirm 38*.
For CCN(CC)C(=O)c1ccc2c(c1)C1C(Cl)C(Sc3ccccc3[N+](=O)[O-])CC1C(C(=O)O)N2 (stereo unspecified) the results were PAFAH2 inh 53*, PAFAH1B2 FP inh 33*, eLon inh 4, pPAFAH FP inh 68*, Rin1 Abl inh 6.8*, PAFAH1B3 FP inh 26*, pPAFAH FP conf 36*, Rin1 Abl conf -1 and GFP quencher 17*.
For O=[N+]([O-])c1oc2ccc3ccccc3c2c1CCO the results were PAFAH2 inh 7, PAFAH1B2 FP inh -3, eLon inh -6, Rin1 Abl inh 1 and PAFAH1B3 FP inh 9.
Screening CN(C)[C@@H]1C(=O)C(C(N)=O)=C(O)[C@@]2(O)C(=O)C3=C(O)c4c(O)cccc4[C@@](C)(O)C3[C@H](O)C12 (stereo partly specified) returned PAFAH2 inh 47*!, PAFAH1B2 FP inh 31*!, eLon inh 71, pPAFAH FP inh 64*, Rin1 Abl inh 19*, PAFAH1B3 FP inh 26*!, pPAFAH FP conf -3, Rin1 Abl conf 2 and GFP quencher 0.
CCOC(=O)[C@]12Cc3c(cc(OC)c(OC)c3OC)[C@H]1N(CCC(=O)OC)C(=O)c1ccccc12 was read as eLon inh 1.
